Twelve molecules from PubChem BioAssay (NCATS) can be followed below.

Results filed as inconclusive are left out. Unmarked numbers belong to inactive results. Activity calls are given as the source filed them. Calls follow the shape of the full dose curve. Peptide text beside a SMILES is read from it.

Retinoic acid receptor RXR-alpha (Homo sapiens), sequence (P19793 whole entry, looked up): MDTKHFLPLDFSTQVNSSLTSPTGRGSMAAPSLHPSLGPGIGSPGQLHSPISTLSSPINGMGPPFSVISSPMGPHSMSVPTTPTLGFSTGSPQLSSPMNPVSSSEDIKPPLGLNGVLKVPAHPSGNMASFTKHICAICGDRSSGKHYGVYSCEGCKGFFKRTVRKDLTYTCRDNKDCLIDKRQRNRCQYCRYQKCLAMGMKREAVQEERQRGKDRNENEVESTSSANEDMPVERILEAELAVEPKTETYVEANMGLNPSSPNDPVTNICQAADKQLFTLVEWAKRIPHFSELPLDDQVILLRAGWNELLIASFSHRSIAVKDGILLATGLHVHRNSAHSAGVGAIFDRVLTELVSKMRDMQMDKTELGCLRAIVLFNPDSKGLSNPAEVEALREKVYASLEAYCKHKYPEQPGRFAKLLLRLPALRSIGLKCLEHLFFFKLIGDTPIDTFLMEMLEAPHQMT

The target in this test is Retinoic acid receptor RXR-alpha (Homo sapiens) (UniProt P19793). Briefly: qHTS assay for small molecule agonists of retinoid X receptor alpha signaling (AID 588544). To be noted: HEK293T RXRa-UAS-bla, beta-lactamase reporter, 18 h; series mostly up to 76.7 µM; activation: at the top concentration. The text has this:
NIH Chemical Genomics Center [NCGC] U.S. Environmental Protection Agency [EPA] National Institutes of Environmental Health Sciences [NIEHS] National Toxicology Program [NTP] NCGC Assay Overview The Retinoid X receptor (RXR), a nuclear hormone receptor is expressed in liver, spleen, placenta, epidermis, central nervous system. These receptors are able to form homo and heterodimers with other nuclear receptors and due to this heterodimerizing ability, RXR functions as master regulators producing diverse physiological effects. Three subtypes of RXR exist; alpha, beta and gamma. Retinoid X receptor alpha (RXR-alpha) has potential roles in metabolic signaling pathways, skin alopecia, dermal cysts, cardiac development, insulin sensitization etc. Therefore screening environmental chemicals on RXR-alpha signaling can be used for the studies focused on such therapeutic applications.
NCGC Assay Protocol Summary Using a beta-lactamase reporter-gene under control of Retinoid X receptor--alpha (RXR-alpha) response element, a cell-based assay [GeneBLAzer (RXR-alpha -UAS-bla assay developed by Invitrogen] was used to measure RXR-alpha ligands signaling. GeneBLAzer RXR-alpha -UAS-bla HEK293T cells were used with assay medium containing 2% charcoal-stripped FBS. The assay was performed in clear bottom black Greiner 1536-well plates. 9-cis-retinoic acid was used in the screen as the positive control. Library compounds were measured for their ability to stimulate the reporter gene activity. Compounds were screened in a titration series in 1536-well format. The fluorescence intensity (405 nm excitation, 460/530 nm emission) was measured using an EnVision plate reader. Data was normalized relative to 9-cis-retinoic acid control (500 nM, 100%), and DMSO only wells (basal, 0%). Concentration-response titration points for each compound were fitted to the Hill equation yielding concentrations of half-maximal stimulation (EC50) and maximal response (efficacy) values. qHTS protocol for RXR-alpha beta-lactamase assay in agonist mode [Step] [Parameter] [Value] [Description] 1. Reagent; 6 uL; 2500 cells/well 2. Incubation; 37 C for 4 hrs 3. Compounds; 23 nL; 0.59 nM to 92 uM 4. Controls (9-cis-retinoic acid); 23 nL, - One column with dose response, start 38 uM, 1:3 dilutions in duplicates - Final concentrations of 500 nM and 50 nM in two columns 5. Incubation; 37 C for 18 hrs 6. Detection reagent; 1 uL of CCF4-dye 7. Incubation; RT for 2 hrs 8. Detection; Fluorescence; Envision plate reader
As to `COc1c2occc2cc2ccc(=O)oc12`, the “activation” value is -0.337%.

Consider `Cc1ccc(C)c(OCCCC(C)(C)C(=O)O)c1`, for which the molecule was called inactive.

For `CC1(C)NC(=O)N(c2ccc([N+](=O)[O-])c(C(F)(F)F)c2)C1=O`, the “activation” value is -24.8%.

Regarding `COc1cc(OC)c(C(=O)CCCN2CCCC2)c(OC)c1`, the “activation” value was -4.84%.

With `CNC[C@H](O)c1ccc(O)c(O)c1`, the “activation” value is -8.15%.

As for `CCc1nc(N)nc(N)c1-c1ccc(Cl)cc1`, the call was inactive.

As for `COC(=O)[C@H](Cc1ccccc1)NC(=O)[C@@H](N)CC(=O)O` (H-Asp-Phe-OMe), the molecule was classed as inactive.

As to `CCCc1cc(=O)[nH]c(=S)[nH]1`, the outcome was inactive.

Turning to `c1ccc2[nH]c(-c3cscn3)nc2c1`, the result was inactive.

For `CS(=O)(=O)OCCCCOS(C)(=O)=O`, the result was inactive.

For the molecule `Nc1ccc(S(N)(=O)=O)cc1`, the “activation” value was 1.53%.

`N[C@@H](Cc1cc(I)c(Oc2cc(I)c(O)c(I)c2)c(I)c1)C(=O)O`: the “activation” value was -30.3%.
